Assay results from PubChem BioAssay (EPA / NIEHS).
Active and inactive are the calls of the source. The calls were made as follows: active = hit-call score of the fitted dose curve at least 0.9, where 1 is the maximum; inactive = score below 0.9.

Tests used:
Details in all cases: mRNA level, 48 h; actives raise or lower the signal
[1] = read-out: MicroRNA 122 (MIR122), gene 406906; assay: LTEA_HepaRG_MIR122: Life Technologies and Expression Analysis (LTEA) Assay for MicroRNA 122 (MIR122) using HepaRG (AID 2283516); also: the transcript read is the microRNA miR-122
In short: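 Expression measured by microfluidic qRT-PCR with three housekeeping genes for normalisation, after 48 h treatment of HepaRG cultures. Eight concentrations (top 100 uM, half-log steps, 0.5% DMSO vehicle) in duplicate; gain or loss fitted relative to vehicle.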

[2] = read-out: matrix metalloproteinase-10 (MMP10), MMP10 (gene 4319); assay: LTEA_HepaRG_MMP10: Life Technologies and Expression Analysis (LTEA) Assay for matrix metalloproteinase-10 (MMP10) using HepaRG (AID 2283517)
In short: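 In differentiated HepaRG cultures kept in 0.5% DMSO, test chemicals act for 48 h over an eight-point range with a top dose of 100 uM. Expression is then quantified by TaqMan RT-PCR against ACTB, GAPDH and POLR2A.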

[3] = read-out: MYC, MYC (gene 4609); assay: LTEA_HepaRG_MYC: Life Technologies and Expression Analysis (LTEA) Assay for MYC using HepaRG (AID 2283518)
In short: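 Differentiated human HepaRG cells, plated 48 h then switched to serum-free induction medium, were exposed in duplicate for 48 h to 8-point half-log series up to 100 uM in 0.5% DMSO. MYC mRNA measured by qRT-PCR, normalized to ACTB/GAPDH/POLR2A.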

[4] = read-out: matrix metalloproteinase-3 (MMP3), MMP3 (gene 4314); assay: LTEA_HepaRG_MMP3: Life Technologies and Expression Analysis (LTEA) Assay for matrix metalloproteinase-3 (MMP3) using HepaRG (AID 2283519)
In short: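 Human liver HepaRG cultures received chemicals (top concentration 100 uM, 0.5% DMSO) for 48 h in duplicate. MMP3 mRNA induction or loss was then assessed via TaqMan qRT-PCR with housekeeping-gene normalisation.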

[5] = read-out: Paternally Expressed 10 (PEG10), PEG10 (gene 23089); assay: LTEA_HepaRG_PEG10: Life Technologies and Expression Analysis (LTEA) Assay for Paternally Expressed 10 (PEG10) using HepaRG (AID 2283520)
In short: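 PEG10 transcript measured by Fluidigm qRT-PCR, normalized to three housekeeping genes, in HepaRG cells treated 48 h (highest 100 uM, half-log steps, 0.5% DMSO vehicle). Cells plated 48 h before switching to serum-free induction medium.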

[6] = read-out: Nuclear factor NF-kappa-B p105 subunit (Homo sapiens) (UniProt P19838); assay: LTEA_HepaRG_NFKB1: Life Technologies and Expression Analysis (LTEA) Assay for Nuclear Factor Kappa B Subunit 1 (NFKB1) using HepaRG (AID 2283521)
In short: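 NFKB1 transcript was measured by TaqMan qRT-PCR on Fluidigm arrays, normalised to three housekeeping genes and fitted in both directions against 0.5% DMSO. HepaRG cells were dosed in duplicate for 48 h in serum-free induction medium, eight half-log steps from 100 uM.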

[7] = read-out: Protein phosphatase 2A (PPP2R4), PTPA (gene 5524); assay: LTEA_HepaRG_PPP2R4: Life Technologies and Expression Analysis (LTEA) Assay for Protein phosphatase 2A (PPP2R4) using HepaRG (AID 2283522)
In short: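 Expression was quantified by Fluidigm qRT-PCR normalised to three housekeeping genes after 48 h treatment. Human HepaRG cells received an 8-point series from 100 µM downward by half-logs, in duplicate with 0.5% DMSO vehicle and 1 mM phenobarbital as induction control.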

[8] = read-out: Phosphatase and tensin (PTEN), PTEN (gene 5728); assay: LTEA_HepaRG_PTEN: Life Technologies and Expression Analysis (LTEA) Assay for Phosphatase and tensin (PTEN) using HepaRG (AID 2283523)
In short: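 Expression of PTEN is quantified in the human liver line HepaRG following two days of dosing (top concentration 100 uM, half-log dilutions, 0.5% DMSO). Values derive from bidirectional curve fitting relative to DMSO controls.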

[9] = read-out: solute carrier (SLC22A1), SLC22A1 (gene 6580); assay: LTEA_HepaRG_SLC22A1: Life Technologies and Expression Analysis (LTEA) Assay for solute carrier (SLC22A1) using HepaRG (AID 2283524)
In short: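 Transcript induction or suppression of SLC22A1 in human HepaRG cultures is scored after 48 h chemical treatment, with DMSO (0.5%) as baseline for bidirectional fitting. Concentrations span eight half-log points topping at 100 uM.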

[10] = read-out: Pyruvate Dehydrogenase Kinase 4 (PDK4), PDK4 (gene 5166); assay: LTEA_HepaRG_PDK4: Life Technologies and Expression Analysis (LTEA) Assay for Pyruvate Dehydrogenase Kinase 4 (PDK4) using HepaRG (AID 2283525)
In short: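 Eight-point, half-log concentration series (max 100 uM, 0.5% DMSO) applied to differentiated HepaRG cells for 48 h in duplicate. Endpoint: PDK4 mRNA induction or repression by qRT-PCR against DMSO baseline.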

[11] = read-out: NAD(P)H dehydrogenase [quinone] 1 (NQO1), NQO1 (gene 1728); assay: LTEA_HepaRG_NQO1: Life Technologies and Expression Analysis (LTEA) Assay for NAD(P)H dehydrogenase [quinone] 1 (NQO1) using HepaRG (AID 2283526)
In short: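 NQO1 transcript induction or loss measured by TaqMan qRT-PCR, referenced to three housekeeping genes and fitted bidirectionally against 0.5% DMSO. HepaRG cultures exposed 48 h, duplicate, eight-point half-log series, top 100 uM.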

[12] = read-out: Nuclear factor erythroid 2-related factor 2 (Homo sapiens) (UniProt Q16236); assay: LTEA_HepaRG_NFE2L2: Life Technologies and Expression Analysis (LTEA) Assay for Nuclear factor erythroid 2-related factor 2 (NFE2L2) Transcription Factor using HepaRG (AID 2283527)
In short: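 Human liver HepaRG line treated in duplicate for 48 h with an eight-point series topping at 100 uM. Gene expression of NFE2L2 by qRT-PCR, bidirectionally fitted against the vehicle control.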

[13] = read-out: succinate dehydrogenase complex iron sulfur subunit B (SDHB), SDHB (gene 6390); assay: LTEA_HepaRG_SDHB: Life Technologies and Expression Analysis (LTEA) Assay for succinate dehydrogenase complex iron sulfur subunit B (SDHB) using HepaRG (AID 2283528)
In short: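 SDHB transcript level read by TaqMan qRT-PCR, housekeeping-normalised (ACTB, GAPDH, POLR2A), after 48 h chemical treatment of plated HepaRG cells; eight concentrations top 100 uM, half-log steps, 0.5% DMSO, duplicates; fitted both directions against DMSO.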

[14] = read-out: Signal transducer and activator of transcription 3 (Homo sapiens) (UniProt P40763); assay: LTEA_HepaRG_STAT3: Life Technologies and Expression Analysis (LTEA) Assay for Signal transducer and activator of transcription (STAT3) using HepaRG (AID 2283529)
In short: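 In this transcriptional endpoint, HepaRG cultures receive test chemicals at up to 100 uM for 48 h, tested in duplicate. STAT3 mRNA is normalized to ACTB, GAPDH and POLR2A.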

[15] = read-out: solute carrier (SLCO1B1), SLCO1B1 (gene 10599); assay: LTEA_HepaRG_SLCO1B1: Life Technologies and Expression Analysis (LTEA) Assay for solute carrier (SLCO1B1) using HepaRG (AID 2283530)
In short: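 Differentiated human HepaRG cells, plated 48 h, switched to serum-free induction medium and exposed in duplicate for 48 h to 8 half-log concentrations (top 100 uM) in 0.5% DMSO. SLCO1B1 mRNA by TaqMan qRT-PCR, normalized to ACTB/GAPDH/POLR2A.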

[16] = read-out: sulfotransferase 2A1 (SULT2A1), SULT2A1 (gene 6822); assay: LTEA_HepaRG_SULT2A1: Life Technologies and Expression Analysis (LTEA) Assay for sulfotransferase 2A1 (SULT2A1) using HepaRG (AID 2283531)
In short: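 Differentiated human HepaRG cells in serum-free induction medium were exposed for 48 h to eight half-log concentrations (top 100 uM, 0.5% DMSO). SULT2A1 mRNA was measured by qRT-PCR, normalized to ACTB, GAPDH and POLR2A, and fitted bidirectionally against DMSO.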

[17] = read-out: Transforming Growth Factor (TGFA), TGFA (gene 7039); assay: LTEA_HepaRG_TGFA: Life Technologies and Expression Analysis (LTEA) Assay for Transforming Growth Factor (TGFA) using HepaRG (AID 2283532)
In short: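 Gene expression of TGFA was quantified by qRT-PCR after human HepaRG cells were treated for 48 h with test chemicals (eight concentrations, highest 100 uM, 0.5% DMSO). Activity in either direction was fitted relative to DMSO.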

[18] = read-out: Transforming Growth Factor (TGFB1), TGFB1 (gene 7040); assay: LTEA_HepaRG_TGFB1: Life Technologies and Expression Analysis (LTEA) Assay for Transforming Growth Factor (TGFB1) Transporter using HepaRG (AID 2283533)
In short: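 Differentiated human HepaRG cells in serum-free induction medium were exposed in duplicate for 48 h to eight concentrations (top 100 uM, half-log steps, 0.5% DMSO). TGFB1 mRNA was quantified by qRT-PCR, normalized to ACTB, GAPDH, POLR2A, and fitted bidirectionally against DMSO.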

[19] = read-out: TIMP1, TIMP1 (gene 7076); assay: LTEA_HepaRG_TIMP1: Life Technologies and Expression Analysis (LTEA) Assay for TIMP1 using HepaRG (AID 2283534);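 also: TaqMan qRT-PCR signal normalized to ACTB GAPDH and POLR2A housekeeping genes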
In short: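 Differentiated human HepaRG cells in serum-free induction medium were exposed 48 h to chemicals (8 half-log concentrations, top 100 uM, 0.5% DMSO). TIMP1 mRNA was quantified by TaqMan qRT-PCR, normalized to ACTB/GAPDH/POLR2A; bidirectional fit versus DMSO.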

[20] = read-out: Tumor necrosis factor receptor 1 (TNFRSF1A), TNFRSF1A (gene 7132); assay: LTEA_HepaRG_TNFRSF1A: Life Technologies and Expression Analysis (LTEA) Assay for Tumor necrosis factor receptor 1 (TNFRSF1A) using HepaRG (AID 2283535)
In short: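 Differentiated human HepaRG cells were exposed in duplicate for 48 h in serum-free induction medium to eight concentrations (top 100 uM, half-log steps, 0.5% DMSO). TNFRSF1A mRNA was quantified by qRT-PCR, normalized to ACTB, GAPDH and POLR2A, then fitted bidirectionally against DMSO.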

Measured: outcome

Chain of Nuclear factor erythroid 2-related factor 2 (Homo sapiens) (Q16236 whole entry, looked up): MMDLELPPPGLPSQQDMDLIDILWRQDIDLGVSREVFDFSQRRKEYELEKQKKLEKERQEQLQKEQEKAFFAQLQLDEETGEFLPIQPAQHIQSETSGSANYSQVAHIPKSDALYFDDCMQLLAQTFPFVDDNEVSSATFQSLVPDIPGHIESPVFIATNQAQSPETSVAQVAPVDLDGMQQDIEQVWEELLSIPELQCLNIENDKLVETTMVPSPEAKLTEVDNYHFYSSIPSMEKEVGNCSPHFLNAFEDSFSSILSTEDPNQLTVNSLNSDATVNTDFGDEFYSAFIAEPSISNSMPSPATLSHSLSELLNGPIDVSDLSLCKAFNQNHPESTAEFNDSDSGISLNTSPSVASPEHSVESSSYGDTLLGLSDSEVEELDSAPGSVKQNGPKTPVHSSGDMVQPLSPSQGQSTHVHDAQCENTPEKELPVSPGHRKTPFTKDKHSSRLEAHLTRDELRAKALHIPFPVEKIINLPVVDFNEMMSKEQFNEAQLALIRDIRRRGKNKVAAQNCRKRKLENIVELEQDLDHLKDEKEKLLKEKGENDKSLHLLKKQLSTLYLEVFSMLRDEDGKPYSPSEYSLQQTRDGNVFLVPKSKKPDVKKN
Chain of Signal transducer and activator of transcription 3 (Homo sapiens) (P40763 whole entry, looked up): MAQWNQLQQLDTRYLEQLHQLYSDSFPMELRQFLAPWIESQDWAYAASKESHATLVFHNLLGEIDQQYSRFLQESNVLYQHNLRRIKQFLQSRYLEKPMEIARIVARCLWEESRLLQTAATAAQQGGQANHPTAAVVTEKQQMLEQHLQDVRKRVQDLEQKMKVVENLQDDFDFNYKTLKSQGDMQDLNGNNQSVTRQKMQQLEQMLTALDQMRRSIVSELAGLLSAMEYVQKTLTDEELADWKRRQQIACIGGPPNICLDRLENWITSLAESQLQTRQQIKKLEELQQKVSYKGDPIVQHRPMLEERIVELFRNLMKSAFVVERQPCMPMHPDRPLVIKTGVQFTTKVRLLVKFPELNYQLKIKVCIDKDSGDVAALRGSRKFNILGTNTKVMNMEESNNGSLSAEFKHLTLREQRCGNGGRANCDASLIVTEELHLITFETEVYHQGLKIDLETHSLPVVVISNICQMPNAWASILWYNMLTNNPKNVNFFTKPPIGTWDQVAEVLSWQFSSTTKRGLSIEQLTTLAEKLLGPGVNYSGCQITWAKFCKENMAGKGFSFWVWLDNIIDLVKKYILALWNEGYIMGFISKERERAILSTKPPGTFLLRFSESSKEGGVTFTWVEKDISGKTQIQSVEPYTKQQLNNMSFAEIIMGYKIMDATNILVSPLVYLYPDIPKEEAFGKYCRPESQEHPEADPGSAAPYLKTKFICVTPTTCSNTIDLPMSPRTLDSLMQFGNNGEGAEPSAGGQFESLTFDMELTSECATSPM
Chain of Nuclear factor NF-kappa-B p105 subunit (Homo sapiens) (P19838 whole entry, looked up): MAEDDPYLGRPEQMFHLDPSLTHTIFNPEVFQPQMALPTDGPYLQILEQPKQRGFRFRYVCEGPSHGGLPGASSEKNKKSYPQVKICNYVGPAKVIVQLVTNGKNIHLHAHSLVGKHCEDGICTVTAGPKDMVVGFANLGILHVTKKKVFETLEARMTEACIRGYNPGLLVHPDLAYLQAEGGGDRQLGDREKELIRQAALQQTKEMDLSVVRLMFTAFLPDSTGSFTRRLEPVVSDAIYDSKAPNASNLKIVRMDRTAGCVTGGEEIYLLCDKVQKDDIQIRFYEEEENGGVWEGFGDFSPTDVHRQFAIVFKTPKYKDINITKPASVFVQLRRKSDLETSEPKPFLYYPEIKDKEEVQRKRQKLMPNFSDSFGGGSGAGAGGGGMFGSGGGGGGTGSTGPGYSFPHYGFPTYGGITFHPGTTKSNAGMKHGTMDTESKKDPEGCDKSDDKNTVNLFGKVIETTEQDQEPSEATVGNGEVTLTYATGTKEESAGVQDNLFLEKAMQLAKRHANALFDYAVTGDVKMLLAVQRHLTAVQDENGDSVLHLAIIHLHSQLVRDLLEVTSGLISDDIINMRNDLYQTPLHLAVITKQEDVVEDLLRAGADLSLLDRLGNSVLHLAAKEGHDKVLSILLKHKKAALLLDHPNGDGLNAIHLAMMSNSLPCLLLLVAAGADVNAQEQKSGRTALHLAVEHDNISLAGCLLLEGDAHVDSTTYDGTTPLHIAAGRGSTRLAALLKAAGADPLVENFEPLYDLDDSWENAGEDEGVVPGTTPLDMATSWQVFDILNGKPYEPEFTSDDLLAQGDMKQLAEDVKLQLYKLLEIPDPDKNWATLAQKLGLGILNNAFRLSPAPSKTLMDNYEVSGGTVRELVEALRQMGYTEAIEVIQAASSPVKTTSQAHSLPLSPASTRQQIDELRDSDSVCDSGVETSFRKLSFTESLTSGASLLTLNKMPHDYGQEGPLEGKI

C1CNCCN1
inactive: all assays above

Cc1ccc([N+](=O)[O-])cc1N
not listed: [6]
inactive: all other assays above

Nc1ccc(C(=O)O)cc1
inactive: all assays above
